# According to PubChem BioAssay AID1566 (Sanford-Burnham Center for Chemical Genomics, 2009):
# Out of some 290,000 compounds screened, about 1,800 (0.62%) were called active. Many of the other results were omitted from the sample, so actives are more common in it than they were. A number with no mark means an inactive call. No stated cut-off is given here; in the data, active means inhibition above about 50%; inactive means the rest.
# Assay: inhibition of NOD2-driven NF-kB reporter – cell-based, luminescence, uHTS, HEK293 (AID 1566)
# Conditions: HEK293 NOD2/NF-kB luciferase reporter, at 4 µM, active compounds read high
row,SMILES,inhibition
1,COc1ccc(C(=O)Nc2ccc(NC(=O)c3cnccn3)cn2)cc1,-1.7%
2,Cc1ccc(OCC(=O)c2cc(C)n(C3CC3)c2C)c([N+](=O)[O-])n1,11.3%
3,O=C(Nc1ccc(C(=O)N2CCOCC2)cc1)c1cccc(Br)c1,8%
4,CSc1nsc(SCC(=O)NCc2ccccc2)n1,-5.3%
5,Cc1ccc2nc(NC(=O)CSCC(=O)OCC(=O)c3ccccc3)sc2c1,51.5% (active)
6,O=S(=O)(Nc1nc2ccccc2nc1Nc1ccc2c(c1)OCO2)c1ccccc1,26%
7,CN(C)C(=O)c1ccc2c3c(cccc13)CC2,17.8%
8,CCOC(=O)c1sc2nc(C)nc(NCc3ccc(F)cc3)c2c1C,45.8%
9,CC[n+]1c(/C=C/c2ccc(OC)c(OC)c2)ccc2ccccc21,-117%
10,Cc1ccc(OCC(=O)c2cc(C)n(CC(F)(F)F)c2C)c([N+](=O)[O-])n1,23%
11,COCc1cc(=O)[nH]c(Nc2nc3ccc(C)cc3o2)n1,62.8% (active)
12,c1ccc(-c2csc3nnc(SCc4ccc5c(c4)OCCO5)n23)cc1,33.7%
13,O=C(c1cc(-c2cccc(Cl)c2)on1)N1CCCCCC1,-44.3%
14,C/C(=N/NC(=O)Cc1c(C)[nH][nH]c1=O)c1ccc(O)cc1,-3%
15,CCOC(=O)c1ccc(Nc2nc(N3CCOCC3)nc(N3CCOCC3)n2)cc1,-7.2%
16,CC(=O)N1CCN(c2ccc(NC(=O)c3ccc(C(C)(C)C)cc3)cc2)CC1,3.5%
17,Cc1oc2c(C)c3oc(=O)c(CCC(=O)NCCCCCC(=O)O)c(C)c3cc2c1C,18.8%
18,CSc1ccccc1-c1nnc(-c2ccc(Cl)c(Cl)c2)o1,-48.1%
19,Cc1ccccc1S(=O)(=O)Cc1ccc(C(=O)N2CCN(c3ccccc3F)CC2)o1,10.3%
20,COc1ccc(N(CC(=O)N/N=C/c2ccc3c(c2)OCO3)S(=O)(=O)c2ccc(NC(C)=O)cc2)cc1,-7.5%
21,O=C(CN1C(=O)c2ccccc2S1(=O)=O)c1ccccc1,52.5% (active)
22,Cc1cccc(NS(=O)(=O)c2ccc(NC(=O)N3CCCCC3)cc2)c1,33.7%
23,O=C(CCc1nnc(CCCCc2ccccc2)o1)NCCc1cccnc1,24.2%
24,Cc1[nH]c2ccc(C(=O)N3CCCCC3)cc2c1C,-56%

row,SMILES,inhibition
1,CCc1ccc(OCC(=O)NC(=S)Nc2ccc(C(C)=O)cc2)c(Br)c1,41.8%
2,COc1ccc(CCNc2oc(Cc3ccccc3)nc2C#N)cc1OC,36.6%
3,O=C(O)c1ccc(NCc2ccc3c(c2)OCO3)cc1,6.2%
4,OCCC1CN(Cc2cccn2-c2ccccn2)CCN1C1CCCCC1 (centres undefined),-19.4%
5,O=[N+]([O-])c1cc(Cl)ccc1NCCNc1ncc(C(F)(F)F)cc1Cl,12.4%
6,CN=c1scc(-c2ccccc2F)n1/N=C/c1ccc(O)c(O)c1O,18.1%
7,COc1ccc(-c2nc(CN3CCN(c4cc(C)nc(C)c4)CC3)c(C)o2)c2ccccc12,30.3%
8,C=CCOC(=O)C1=C(C)NC(C)=C(C(=O)OCC=C)C1/C=C/c1ccccc1,-0.8%
9,COc1ccc(NC(=O)c2cc([N+](=O)[O-])ccc2O)cc1,70.6% (active)
10,NC(=O)CC(NC(=O)Cc1ccc(Br)cc1)c1ccc(NCCN2CCOCC2)c([N+](=O)[O-])c1 (centres undefined),-1.2%
11,CCOC(=O)C1=C(c2ccccc2)O/C(=C(/C#N)C(F)(F)F)S1,51.4% (active)
12,CC(C)(C)c1ccc(-n2ncc3c2CCCC3NC(=O)CN2CCCC2=O)cc1 (centres undefined),35.8%
13,S=C(NCc1ccccc1)Nc1cccc2ccccc12,3.3%
14,Cc1nc(N2CCN(c3ccccn3)CC2)c2c(C)c(C(=O)Nc3ccc(F)cc3Cl)sc2n1,33.8%
15,Cc1cccc(-n2c(C)cc(C=C3C(=O)c4ccccc4C3=O)c2C)c1,57.4% (active)
16,NC(=O)CN1CCN(CCN2C(=O)c3cccc4cccc(c34)C2=O)CC1,1.7%
17,CN1C(=O)/C(=C/c2ccccc2F)Sc2ccc(C(=O)NCC3CCCO3)cc21 (centres undefined),17%
18,Cc1ccc2nc(NC(=O)c3ccccn3)sc2c1,76.3% (active)
19,COC(=O)c1ccc(NC(=O)c2ccc3nsnc3c2)cc1,-7.1%
20,Cc1nc2scc(C)n2c(=O)c1S(=O)(=O)Nc1ccc(N2CCOCC2)c(Cl)c1,51.2% (active)
21,O=C1C=C(c2cccs2)C[C@H](c2ccccc2)[C@H]1n1nnc([N+](=O)[O-])n1,21.7%
22,COc1ccc(N/C(N)=N/c2nc(CSc3nnc(C)s3)cc(=O)[nH]2)cc1,-37.9%
23,COc1ccc(NC(=S)NCCc2ccccc2)c(C)c1,1.7%
24,COc1ccc(C(=O)N2CCC(n3nccc3NC(=O)C3CC3)CC2)c(OC)c1OC,12.7%

row,SMILES,inhibition
1,CCN1CCN(C2=C(NS(=O)(=O)c3ccccc3)C(=O)c3ccccc3C2=O)CC1,18.2%
2,COc1ccc(-c2csc(/C(C#N)=C\c3ccc(OC)c([N+](=O)[O-])c3)n2)cc1,25.7%
3,COc1ccccc1OCC(=O)NC1CCCCCC1,10.3%
4,COc1ccc(-c2nc(CSCC(=O)NCc3ccco3)c(C)o2)cc1,-2%
5,COc1ccc(-c2nsc3c(N4CCCCC4C)ncnc23)cc1 (centres undefined),86% (active)
6,CCN(CC)S(=O)(=O)c1ccc2nnn(O)c2c1,-3.6%
7,CC(=O)Nc1ccc(S(=O)(=O)N2CCN(CC(=O)NC3CCCC3)CC2)cc1,-8.9%
8,CCCc1nc2ccccc2c(=O)n1CCc1ccccc1,-5.9%
9,CC(NC(=O)CSc1nc2ccccc2n1CCC#N)c1ccc(F)cc1 (centres undefined),19.2%
10,Cc1cc(-c2ccccc2)nc(Cl)c1C#N,17.2%
11,CN1CCN(C(=O)C2CC(=O)N(c3ccc(Cl)cc3)C2)CC1 (centres undefined),-8.8%
12,CC(C)CCNC(=O)c1cc(S(=O)(=O)N2CCc3ccccc32)cn1C,26.2%
13,O=C1/C(=C/c2cccnc2)CC/C1=C\c1cccnc1,1.3%
14,C=CCc1cccc2cc(C(=O)O)c(=O)oc12,-2.5%
15,CNC(=O)NNC(=O)c1csc(-c2ccc(C(F)(F)F)cc2Cl)n1,14.2%
16,CC1(C)C2CCC1(CS(=O)(=O)NC1CCCC1)C(=O)C2 (centres undefined),17.9%
17,Cc1oc(-c2ccc(Cl)cc2)nc1CN1CCCN(C(=O)c2ccco2)CC1,18.6%
18,CC(=O)Nc1ccc(NC(=O)CN(C)S(=O)(=O)c2ccc3ccccc3c2)cc1,-3.2%
19,CCCn1ncc(CN2CCCC(C(=O)c3cccc(OC(C)C)c3)C2)c1C (centres undefined),-35.2%
20,Cc1cccnc1CCNC(=O)c1ccc(OC2CCN(Cc3ccccn3)CC2)cc1,2.1%
21,NC(=O)C1CCN(C(=O)C2CCC(=O)N(C3CCCCCC3)C2)CC1 (centres undefined),-3.9%
22,Cc1nc(N2CCN(S(=O)(=O)c3ccc(Br)cc3)CC2)c2c(C)c(C)sc2n1,45%
23,O=C(Nc1ccccc1)C1COc2ccccc2O1 (centres undefined),-18.8%
24,CC(=O)O/N=C/c1c(Cl)n(C)c2ccccc12,-6.2%

row,SMILES,inhibition
1,Cc1csc2c(N3CCN(C(=O)Nc4ccccc4)CC3)ncnc12,34.1%
2,OC(c1cccc(Cl)c1)c1nccc2ccccc12 (centres undefined),2.5%
3,CCCCn1c(-c2nn(C)c(C)c2Cl)n[nH]c1=S,19.7%
4,CC(C)c1ccc(NC(=O)c2ccccc2NC(=O)C2CC=CCC2C(=O)O)cc1 (centres undefined),-9.6%
5,CC(CCc1ccccc1)NC(=O)C(=O)c1c[nH]c2ccccc12 (centres undefined),6.1%
6,CCN(Cc1ccccc1)C(=O)Cn1c(=O)n(CCC(=O)N2CCCCC2)c(=O)c2sccc21,1.5%
7,COc1ccccc1N1CCN(C(=O)c2sc3nc(C)nc(N4CCN(c5ccccn5)CC4)c3c2C)CC1,16%
8,O=C(NC1CCCCC1)C(c1ccc(O)cc1)N(C(=O)c1cnccn1)c1cccc(F)c1 (centres undefined),3.4%
9,N/C(=N\OC(=O)c1cccc(Cl)c1)c1ccccn1,-99.8%
10,O=C(Cc1c(Cl)cccc1Cl)Nc1ccncc1Cl,13.2%
11,NC(=O)c1cnn(-c2cc(Oc3ccccc3)ncn2)c1N,-54.7%
12,O=C(Oc1ccc(Cl)c2cccnc12)c1cccc([N+](=O)[O-])c1,13.8%
13,COC(=O)c1sccc1NC(=O)CSc1ccccc1NS(=O)(=O)c1ccccc1Cl,26%
14,Cn1c(Sc2ccccc2Cl)c(C=O)c2ccccc21,36.9%
15,O=S(=O)(Nc1cc(Sc2cccc3cccnc23)c(O)c2ccccc12)c1ccccc1,95.9% (active)
16,COc1ccc(-c2cnn3cc(-c4cccc(Cl)c4)cnc23)cc1,-3.7%
17,COc1ccc(C2NC(=S)NC(C)=C2C(=O)c2ccccc2)cc1OC (centres undefined),3.4%
18,O=[N+]([O-])c1ccc(Nc2ccccc2O)c2nonc12,16%
19,COc1ccc2cc3cc(C(=O)NCCC(C)C)oc3nc2c1,10.4%
20,Cn1c(NC2CCCCC2)cc(=O)n(C)c1=O,15.2%
21,CCOC(=O)CSc1nc(C)c2ccccc2n1,3.1%
22,O=C(N/N=C/c1ccccc1O)C1CC(=O)N(c2ccc(Cl)cc2)C1 (centres undefined),47.3%
